# According to ChEMBL document CHEMBL1157539, “Thousands of chemical starting points for antimalarial lead identification” (Nature, 2010):
# System: HepG2
# Assay: GSK_TCMDC: Percent inhibition of human HepG2 cell line. Test compounds present at 10uM.
# Type: functional
row,Structure (SMILES),Inhibition [%]
1,CCOC(=O)C(=O)N1c2ccc(OCC)cc2-c2c(ssc2=S)C1(C)C,5
2,O=C(Nc1ccc([N+](=O)[O-])cc1Br)c1cc2ccccc2nc1Cl,0
3,COc1ccccc1N1CCN(CCCCN(C(=O)Nc2cccc(Cl)c2)C(=O)Nc2cccc(Cl)c2)CC1.Cl,4
4,CCN(CC)Cc1cc(NC(=O)c2ccccc2O)ccc1Oc1ccc(Cl)cc1.Cl,32
5,Cc1cc(F)ccc1C1CCN(CCCCNC(=O)c2ccc(NC(=O)c3ccc(Cl)cc3)cc2)CC1,19
6,COc1ccc(-c2cccc(NC(=O)c3cccc(F)c3)c2)cc1CN1CCCN(C)CC1.O=C(O)C(F)(F)F,42
7,COc1ccc(C2CCN(CCCCNC(=O)c3ccc(NC(=O)c4ccc(Cl)cc4)cc3)CC2)c(OC)c1.Cl,32
8,COc1ccc(-n2cc(C(=O)c3cc(Br)ccc3O)cc(C#N)c2=O)cc1Cl,29
9,COc1ccccc1C(=O)Nc1cccc(N2CCC(NCc3ccc(-n4cccn4)cc3)CC2)c1,9
10,CNC(=O)Cc1ccc(C(=O)Nc2cccc(-c3csc(-c4nc5ccccc5[nH]4)c3)c2)cc1,36
11,NC(=O)C1CCN(Cc2ccc(-c3cccc(-c4nc5cc(F)ccc5[nH]4)c3)cc2)CC1.O=C(O)C(F)(F)F,10
12,CS(=O)(=O)c1ccc(CCNCc2ccc(-c3ccc(CN(C(=O)C4CCCC4)C4CCN(Cc5ccccc5)CC4)cc3)nc2)cc1.O=C(O)C(F)(F)F,24
13,COc1ccc(-c2ccc(NC(=O)c3ccccc3)cc2)cc1CN1CCCN(C)CC1.O=C(O)C(F)(F)F,24
14,COc1ccc(CN2CCC(CNCC(c3ccccc3)c3ccccc3)CC2)cc1.O=C(O)C(F)(F)F,84
15,O=C(NCC1CC1)C1CCN(C(c2ccccc2)c2nc3ccccc3s2)CC1 (stereo unspecified),0
16,CCN(CCCN1CCCCC1)c1cc(C)nc(Nc2ccc(C(F)(F)F)cc2)n1.O=C(O)C(F)(F)F,26
17,O=C(Nc1cccc(CN2CCCN(Cc3ccsc3)CC2)c1)c1ccc(Cl)c(Cl)c1.O=C(O)C(F)(F)F,36
18,CN(C)CCOc1ccc2c(c1)OC(C)(C)C=C2c1cccc2ccccc12.Cl,66

row,Structure (SMILES),Inhibition [%]
1,CCCNC(=O)C1Cc2c([nH]c3ccc(Br)cc23)C2(CCN(CCc3ccccc3)CC2)N1 (stereo unspecified),16
2,O=C(O)C(F)(F)F.OC1CCCN(Cc2ccc(-c3ccc(-c4nc5cc(F)ccc5[nH]4)s3)cc2)C1 (stereo unspecified),40
3,CC(=O)Nc1cccc(Nc2nccc(-c3c(-c4cccc(NC(=O)c5c(F)cccc5F)c4)nn4ncccc34)n2)c1,83
4,COc1ccc(CNCc2cccc(-c3cccc(-c4nc5cc(C(F)(F)F)ccc5[nH]4)c3)c2)cc1.O=C(O)C(F)(F)F,40
5,COc1cccc(CN2CCCC(COC(c3ccc(F)cc3)c3ccc(F)cc3)C2)c1O (stereo unspecified),24
6,COc1ccccc1C1CCN(CCCCNC(=O)c2ccc(/C=C/c3cc(Cl)cc(Cl)c3)cc2)CC1,36
7,CN1CCC(Oc2ccc(CN3CC[C@H](NC(=O)c4ccc(F)c(F)c4)C3)c3ccccc23)C1.O=C(O)C(F)(F)F (stereo partly specified),20
8,Cl.N[C@@H](CCNCc1ccc(-c2cccnc2)cc1)Cc1ccc(F)c(F)c1,45
9,CCN(CC)CCN(Cc1ccc(-c2ccc(C(F)(F)F)cc2)cc1)C(=O)c1ccc(-c2ccc(C#N)cc2)cc1,38
10,O=[N+]([O-])c1ccc(N/C(=N\c2ccccc2Br)NC2CCCc3ccccc32)c(O)c1 (stereo unspecified),0
11,Clc1cc(Nc2ccnc3ccc(Br)cc23)ccc1Oc1ccc2ccccc2c1Cl,5
12,COc1ccc2[nH]c(C)cc(=NN=Cc3ccccc3F)c2c1,3
13,CCCC(C)NC[C@@H](O)[C@H](Cc1ccccc1)NC(=O)c1cc(C2CCCC2)cc(N2CCCCS2(=O)=O)c1.Cl (stereo partly specified),8
14,O=C(NCc1cccc(F)c1)Nc1cccc(-c2cccc(-c3nc4ccccc4[nH]3)c2)c1,28
15,CCC(C)(CC)C(=O)n1ncc2c3c(N)nc(N)nc3ccc21,73
16,Cl.Oc1ccccc1CNCC12CC3CC(CC(C3)C1)C2,0
17,CCCNC(=O)c1cncc(-c2ccc(CNCCCc3ccccc3)cc2)c1.O=C(O)C(F)(F)F,0
18,O=C(Nc1ccc2c(c1)CCNCC2)Nc1ccc2ccccc2c1.O=C(O)C(F)(F)F,0
